Assay [1] addresses Cellular tumor antigen p53 (Homo sapiens) (UniProt P04637). The experiment in a line: Primary qHTS for small molecule compounds that upregulate eGFP-tagged delta133p53alpha (in N-terminal) cells. (AID 2060322).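 For activation: cells pre-induced with doxycycline then dosed without doxycycline; series mostly up to about 56 µM; 0% = DMSO vehicle and 100% = reference activator.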 Note: nearly all actives have a fitted effect of over 75% in size. Note: potency is the fitted concentration of half-maximal effect. To be noted: NCI-H358 eGFP-delta133p53alpha fluorescence, 24 h; activation: active compounds read high. The method in brief: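 NCI-H358 cells pre-induced 24 h with 10 ng/ml doxycycline for eGFP-delta133p53alpha, plated dox-free and exposed 24 h at 37C to titrated compounds. Fixed, Hoechst-stained; gated GFP peak intensity by laser scanning cytometry, normalized to DMSO (0%) and 57.5 uM 5-azacytidine (100%).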
(In general: Quantitative high-throughput screening tests each substance at several concentrations.)

For assay [2], the target named is Aldehyde dehydrogenase, mitochondrial (Homo sapiens) (UniProt P05091). The experiment in a line: qHTS for Inhibitors of the Aldehyde Dehydrogenase Family (ALDH2) Primary screen (AID 2061308).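 Note: plate controls were vehicle for no effect and reference inhibitor for full effect; nearly all actives have a fitted effect of over 55% in size.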
For assay [3], the target named is Retinaldehyde dehydrogenase 3 (Homo sapiens) (UniProt P47895). The experiment in a line: qHTS for Inhibitors of the Aldehyde Dehydrogenase Family (ALDH1A3) Validation screen (AID 2061312). Note: % is set by controls: 0 for no effect and ±100 for the full control effect; nearly all actives have a fitted effect of over 45% in size.
Assay [4] shares this target. In words: qHTS for Inhibitors of the Aldehyde Dehydrogenase Family (ALDH1A3) Primary screen (AID 2061315).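 Note: plate controls were DMSO vehicle for no effect and reference inhibitor for full effect.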

“And” between values parts separate entries of the source, which are not always exact repeats. Equal values may be shown once. Results filed as inconclusive are left out. A number with no mark means an inactive call. The source made the active and inactive calls. Calls come from the whole dose curve; as a rule, active = well fitted curve in the direction sought with a large enough effect; inconclusive = small, poorly fitted or top-dose-only effect, or another doubt; inactive = no such curve, though single readings can be large; an effect the other way counts as inactive or inconclusive.

Cellular tumor antigen p53 (Homo sapiens), sequence (P04637 whole entry, looked up): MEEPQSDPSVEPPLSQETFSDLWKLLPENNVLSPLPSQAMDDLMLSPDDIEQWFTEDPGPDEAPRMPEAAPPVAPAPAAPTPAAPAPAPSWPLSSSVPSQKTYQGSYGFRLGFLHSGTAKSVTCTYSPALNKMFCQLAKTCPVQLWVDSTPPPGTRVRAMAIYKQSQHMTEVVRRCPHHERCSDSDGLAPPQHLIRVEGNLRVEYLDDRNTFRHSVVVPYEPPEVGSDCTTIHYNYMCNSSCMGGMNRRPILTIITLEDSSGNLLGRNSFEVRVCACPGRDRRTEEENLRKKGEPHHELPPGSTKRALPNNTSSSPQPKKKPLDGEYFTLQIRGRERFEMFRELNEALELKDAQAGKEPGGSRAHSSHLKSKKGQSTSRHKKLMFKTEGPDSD

In the case of `Cc1c(OCc2cccc(-c3ccc(C(=O)O)cc3)c2)cc2c(c1C)C(=O)C(C1CCCC1)C2` (stereo unspecified), the activation in assay [1] is -8.59%. The Potency entry in assay [2], in assay [3] and in assay [4] was “inactive” throughout.
Turning to `O=[N+]([O-])c1cn2c(n1)OC[C@@H](OCc1ccc(-c3ccc(OC(F)(F)F)cc3)nc1)C2`, the activation in assay [1] is -3.34%. Moreover, the Potency entry in assay [2], in assay [3] and in assay [4] was “inactive” in each case.
As for `CC(C)N(CCCCOCC(=O)NS(C)(=O)=O)c1cnc(-c2ccccc2)c(-c2ccccc2)n1`, the activation in assay [1] was -4.77%. Besides, the Potency entry in assay [2], in assay [3] and in assay [4] was “inactive” throughout.
`CCNC(=O)c1noc(-c2cc(Cl)c(O)cc2O)c1-c1ccc(OC)cc1`: the activation in assay [1] was -6.68%. Besides, the Potency entry in assay [2], in assay [3] and in assay [4] was “inactive” throughout.
For the compound `O=C1N=C(N2CCOCC2)CN1c1ccc(Cl)cc1`, the activation in assay [1] was -6.21%. The Potency entry in assay [2], in assay [3] and in assay [4] was “inactive” throughout.
Consider `COc1cc(N)c(Cl)cc1C(=O)NC[C@@H]1CCN2CCC[C@@H]12`, for which the activation in assay [1] is -3.34%. The Potency entry in assay [2], in assay [3] and in assay [4] was “inactive” in each case.
Consider `CC(C)[N+]1(C)C2CCC1CC(OC(=O)C(CO)c1ccccc1)C2` (stereo unspecified), for which, in assay [1], the activation was 3.82%. Also, the Potency entry in assay [2], in assay [3] and in assay [4] was “inactive” each time.
Take `CCOC(=O)c1ccc(N(C)c2csc(-c3ccccc3)n2)cc1`: the activation in assay [1] was 0%. In addition, the Potency result in assay [2], in assay [3] and in assay [4] was “inactive” throughout.
As to `COc1cc(-n2cnc3cc(-c4ccc(Cl)cc4)sc3c2=O)ccc1OCCN1CCCC1`, in assay [1], the activation is 18.1%. The Potency entry in assay [2], in assay [3] and in assay [4] was “inactive” in each case.
As for `O=C(NCc1ccccc1)c1ccc2c(=O)n(-c3cccc(C(F)(F)F)c3)c(=S)[nH]c2c1`, the activation in assay [1] is -9.55%. For the same compound, the Potency entry in assay [2], in assay [3] and in assay [4] was “inactive” in each case.
For `CC(C)c1c(NC(=O)Nc2ccc(Cl)cc2)c(=O)n(-c2ccccc2)n1C`, in assay [1], the activation was 9.07%. Also, the Potency result in assay [2], in assay [3] and in assay [4] was “inactive” each time.
Take `Cn1cc(S(=O)(=O)c2ccc(Cl)cc2)c2cccc(N3CCNCC3)c21`: the activation in assay [1] is 3.34%. For the same compound, the Potency entry in assay [2], in assay [3] and in assay [4] was “inactive” in each case.
Consider `CC[C@H]1OC(=O)[C@H](C)[C@@H](O[C@H]2C[C@@](C)(OC)[C@@H](O)[C@H](C)O2)C(C)[C@@H](O[C@@H]2O[C@H](C)C[C@H](N(C)C)[C@H]2O)[C@](C)(O)C[C@@H](C)CN(C)[C@H](C)[C@@H](O)[C@]1(C)O` (stereo partly specified), for which the activation in assay [1] was -5.73%. The Potency entry in assay [2], in assay [3] and in assay [4] was “inactive” in each case.
Take `Clc1ccc2c(c1)C1=NCCN1c1c(-c3noc(C4CC4)n3)ncn1-2`: in assay [1], the activation was -0.477%. Also, the Potency result in assay [2], in assay [3] and in assay [4] was “inactive” each time.
Take `NC(=O)CCCSc1nc(N)nc(-c2c(Cl)cc3c4c(cccc24)COC3)n1`: the activation in assay [1] was -8.59%. In addition, the Potency entry in assay [2], in assay [3] and in assay [4] was “inactive” each time.
Consider `CN(C)[C@@H]1CCc2[nH]c3ccc(NC(=O)c4ccc(F)cc4)cc3c2C1`, for which, in assay [1], the activation is 0.477%. The Potency entry in assay [2], in assay [3] and in assay [4] was “inactive” each time.
Take `CCCNCCOc1ccc(NC(=O)c2c[nH]c3c2C(=O)CCC3)cc1F`: the activation in assay [1] is -0.955%. Besides, the Potency entry in assay [2], in assay [3] and in assay [4] was “inactive” each time.
As to `CN(C)CC(c1ccc(O)cc1)C1(O)CCCCC1` (stereo unspecified), the activation in assay [1] is -9.55%. The Potency entry in assay [2], in assay [3] and in assay [4] was “inactive” in each case.
As to `O=C(c1ccc(F)cc1)C1CCN(CCn2c(=O)nc3n(c2=O)CCCC3)CC1`, the activation in assay [1] is -6.21%. The Potency entry in assay [2], in assay [3] and in assay [4] was “inactive” in each case.
`O=C(Nc1ccccc1)Nc1ccc(-c2ccc(C(=O)C3CCCC3C(=O)O)cc2)cc1` (stereo unspecified): the activation in assay [1] is -6.21%. The Potency result in assay [2], in assay [3] and in assay [4] was “inactive” throughout.
Consider `Cc1ccc(-n2nc(C(C)(C)C)cc2NC(=O)Nc2cc(COc3cccnc3)[nH]n2)cc1`, for which the activation in assay [1] is 6.21%. Also, the Potency result in assay [2], in assay [3] and in assay [4] was “inactive” each time.
Regarding `Cn1c(SCC(=O)N2CCC[C@H]2C(=O)Nc2ccccc2-c2ccccc2)nc2ccccc21`, in assay [1], the activation is 4.77%. Also, the Potency result in assay [2], in assay [3] and in assay [4] was “inactive” throughout.
On to `CN(C)c1nc(Cc2ccc(NC(=O)c3ccc4ccccc4c3)cc2)nc(Cl)c1CC(=O)O`, for which the activation in assay [1] was -3.03% and -7.64%. Moreover, the Potency result in assay [2], in assay [3] and in assay [4] was “inactive” throughout.
Take `CNC(=O)c1ccccc1Nc1nc(Nc2ccc(N3CCNCC3)cc2)ncc1Cl`: in assay [1], the Potency is 1.35 µM (active). The Potency entry in assay [2], in assay [3] and in assay [4] was “inactive” each time.
For `CCN1CCN(Cc2ccc(NC(=O)c3ccc(C)c(Oc4ncnc5[nH]c(C)cc45)c3)cc2C(F)(F)F)CC1`, the Potency in assay [1] was 23.9 µM (active). The Potency entry in assay [2], in assay [3] and in assay [4] was “inactive” each time.
For `CC[C@H](C(=O)Nc1ccccc1N1CCCC1)c1ccccc1`, in assay [1], the activation is 2.86%. Besides, the Potency entry in assay [2], in assay [3] and in assay [4] was “inactive” in each case.
As for `CC(C)S(=O)(=O)Nc1ccc(F)c(C(=O)c2c[nH]c3ncc(-c4cccnc4)cc23)c1F`, the activation in assay [1] is 28.6%. For the same compound, the Potency entry in assay [2], in assay [3] and in assay [4] was “inactive” each time.
On to `O=C(Nc1cc(-c2ccccc2)nn1-c1ccccc1F)c1ccc([N+](=O)[O-])cc1`, for which the activation in assay [1] was -5.73%. The Potency result in assay [2], in assay [3] and in assay [4] was “inactive” each time.
In the case of `O=C(CCCCN1CCOCC1)Nc1ccc(-c2cccnc2)cc1`, the activation in assay [1] was -8.11%. Moreover, the Potency entry in assay [2], in assay [3] and in assay [4] was “inactive” throughout.

For the origin of these results see PubChem BioAssay (NCATS).
